Reference: PubChem BioAssay AID1851 (National Center for Advancing Translational Sciences (NCATS), 2009)
“And” between values parts separate entries of the source, which are not always exact repeats. Equal entries are not always repeated. The whole screen tested about 16,000 compounds, of which about 5,100 (32%) were called active. Another 25% or so got no clear call; they are omitted. The call rests on the fitted dose curve; in most records, active means well fitted curve in the direction sought with a large enough effect; inconclusive means small, poorly fitted or top-dose-only effect, or effect the other way; inactive means no such curve, though single readings can be large or run the other way. This is one part of the list.

Molecular target: Cytochrome P450 3A4 (Homo sapiens) (UniProt P08684)
Sequence (P08684 whole entry, looked up): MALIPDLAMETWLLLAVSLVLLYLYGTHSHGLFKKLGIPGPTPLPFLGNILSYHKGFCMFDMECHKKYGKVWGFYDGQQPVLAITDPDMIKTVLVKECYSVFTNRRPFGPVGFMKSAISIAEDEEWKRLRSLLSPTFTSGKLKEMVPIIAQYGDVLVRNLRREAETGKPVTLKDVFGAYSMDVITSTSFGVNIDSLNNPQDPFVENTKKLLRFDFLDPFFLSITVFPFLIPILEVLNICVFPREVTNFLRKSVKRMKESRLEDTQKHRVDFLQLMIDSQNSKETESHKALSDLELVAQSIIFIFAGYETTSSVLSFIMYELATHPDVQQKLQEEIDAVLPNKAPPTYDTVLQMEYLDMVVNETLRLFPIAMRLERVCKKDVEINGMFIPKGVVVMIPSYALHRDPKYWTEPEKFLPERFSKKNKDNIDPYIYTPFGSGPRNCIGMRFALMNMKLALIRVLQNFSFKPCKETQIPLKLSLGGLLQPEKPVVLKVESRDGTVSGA
Assay: Cytochrome panel assay with activity outcomes
Conditions: recombinant CYP, pro-luciferin dealkylation, luminescence, p450-cyp3a4; series mostly up to 57.1 µM; activity, negative = inhibition: at the top concentration
On the % scale 0 is the no-effect control and ±100 the full control effect.

| SMILES | AC50 | activity, negative = inhibition |
| --- | --- | --- |
| COc1ccc(Nc2cc(=O)n(C3CCCCC3)c(=O)[nH]2)c(OC)c1 | 12.6 µM (active) | – |
| COC(=O)N1CCC2(CCN(C(=O)Nc3ccccc3)CC2)CC1 | – | 18.1% (inactive) |
| O=c1c2c(nc3c(-c4ccccc4)c[nH]n13)CCC2 | – | -13.1% (inactive) |
| O=C(Nc1cnc2ccccc2c1)c1cccc(-n2cnnn2)c1 | – | 20.1% (inactive) |
| O=C(c1ccc(F)cc1)C1CCN(C(=S)Nc2ccccc2)CC1 | 10 µM (active) | – |
| N#Cc1cccc(-c2nc3cnc(N4CCOCC4)nc3n(C[C@H]3CCCO3)c2=O)c1 | – | -0.471% (inactive) |
| CCCC[C@@H]1C[C@H]1C(NC(=O)c1cccs1)c1ccc(Cl)cc1 (stereo partly drawn) | 5.01 µM (active) | – |
| N[C@@H](Cc1cccc([N+](=O)[O-])c1)C(=O)O | – | -9.82% [at 11.4 µM] (inactive) |
| Nc1cccc(OCc2nc(N)nc(N)c2-c2ccc(Cl)cc2)c1 | 1.58 µM (active) | – |
| C[C@@H](C(=O)Nc1ccc2ccccc2c1)[C@@H]1C[C@@]1(C)[C@@H](NC(=O)c1cnccn1)c1ccccc1 | 1 µM (active) | – |
| O=C(CP(=O)(c1ccccc1)c1ccccc1)Nn1cnnc1 | inactive | – |
| O=C(O)CC[C@]1(C(=O)O)CCC(=O)c2ccccc21 | – | -0.615% [at 11.4 µM] (inactive) |
| C=C(C)C1Cc2nc(N)nc(C)c2C1 (stereo not drawn) | – | -9.93% (inactive) |
| Cc1cc([C@](C)(N)C(=O)O)ccc1P(=O)(O)O | – | 0.891% (inactive) |
| FC(F)(F)c1cc(C(F)(F)F)c2ccc(N/N=C/c3cccc(Cl)c3)nc2n1 | – | 5.99% (inactive) |
| O=Nc1c(O)n(Cc2ccc(Cl)c(Cl)c2)c2ccccc12 | 14.1 µM (active) | – |
| Fc1nc(N2CCCC2)c(F)c(Oc2ccccc2Oc2c(F)c(F)nc(N3CCCC3)c2F)c1F | – | 17.1% (inactive) |
| CCCSc1nc(C)cc(C)c1S(=O)(=O)c1ccccc1C | – | -17.7% (inactive) |
| COc1ccc(Cl)cc1NC(=O)NCCCl | – | -28.3% (inactive) |
| Cc1ccc(-n2c(-c3cc(C)n(C)n3)n[nH]c2=S)cc1 | 14.1 µM (active) | – |
| COc1ccc(-c2csc(NC(=O)CCn3cnc4ccccc4c3=O)n2)cc1OC | 11.2 µM (active) | – |

| SMILES | AC50 | activity, negative = inhibition |
| --- | --- | --- |
| COc1cc(NC(=O)C2CCN(S(=O)(=O)c3cccc4nonc34)CC2)cc(OC)c1 | 3.16 µM (active) | – |
| CN1CCN(S(=O)(=O)c2cc([N+](=O)[O-])ccc2N2CCCCCC2)CC1 | 0.794 µM (active) | – |
| Cc1c(Cl)c(S(N)(=O)=O)cc(S(N)(=O)=O)c1NC(=O)c1ccc(Cl)cc1 | – | 3.55% [at 11.4 µM] (inactive) |
| O=S(=O)(O)c1ccc(-c2nnc(-c3ccccn3)nc2-c2ccc(S(=O)(=O)O)o2)o1 | – | 6.48% [at 11.4 µM] (inactive) |
| CSc1nc(C)cc(Nc2ccc(O)c(CN3CCOCC3)c2)n1 | – | 0.709% [at 11.4 µM] (inactive) |
| NC(=S)Nc1cc2ccccc2c2ccccc12 | 15.8 µM (active) | – |
| COc1ccccc1CNCC(O)(c1ccc(Cl)cc1)c1ccc(Cl)cc1 | 3.55 µM (active) | – |
| CCOC(=O)C1=C(c2ccccc2)OC(N)=C(C#N)C1c1ccc(Cl)s1 (stereo not drawn) | – | -3.22% (inactive) |
| CCOCCn1c(CN(Cc2ccccc2)Cc2ccccc2)nc2c1c(=O)[nH]c(=O)n2C | 15.8 µM (active) | – |
| NC(=O)/C(=N\O)c1ccccc1 | – | -20.2% (inactive) |
| COc1ccc(CCNC(=O)c2ccc3c(=O)n(Cc4ccco4)c(=S)[nH]c3c2)cc1OC | 0.631 µM (active) | – |
| CN(Cc1ccco1)c1nc(-c2ccoc2)nc2ccccc12 | 25.1 µM (active) | – |
| COc1ccc(OC)c(S(=O)(=O)N2CCC(C(=O)Nc3ccc(C)c(C)c3)CC2)c1 | 5.01 µM (active) | – |
| COCCn1c(=O)c(-c2ccc(F)cc2)nc2cnc(N3CCOCC3)nc21 | – | 9.22% (inactive) |
| CC(C)NC1(C(N)=O)CCN(Cc2ccccc2)CC1 | – | -7.69% [at 11.4 µM] (inactive) |
| CC(=O)N1N=C(c2cccc([N+](=O)[O-])c2)OC1c1ccc(Cl)cc1Cl (stereo not drawn) | – | 11.9% [at 2.29 µM] (inactive) |
| COc1ccc(-c2nnn(CC(=O)N(CC(=O)NCCC(C)C)Cc3cccs3)n2)cc1OC | 12.6 µM (active) | – |
| Cc1cc(N=Cc2c(CO)cnc(C)c2O)c(N=Cc2c(CO)cnc(C)c2O)cc1C.[Zn] | – | -6.9% [at 11.4 µM] (inactive) |
| Cc1nc2cnc(N(C)C)nc2n(CCC#N)c1=O | – | -17.2% (inactive) |
| O=C(NCc1cccc(C(F)(F)F)c1)c1cc(Cl)cc(Cl)c1 | 14.1 µM (active) | – |
| CCC(C)(C(=O)NC1CCCC1)N(Cc1ccco1)C(=O)c1ccccn1 (stereo not drawn) | 8.91 µM (active) | – |

| SMILES | AC50 | activity, negative = inhibition |
| --- | --- | --- |
| COc1cccc(Cn2c(=O)c(-c3ccccc3)nc3cnc(N4CCNCC4)nc32)c1 | 20 µM (active) | – |
| C#CCOC(=O)NC(/C=C/CCCC)c1ccccc1 (stereo not drawn) | 12.6 µM (active) | – |
| O=c1c([N+](=O)[O-])cc(C(F)(F)F)cn1Cc1c(Cl)cccc1Cl | 14.1 µM (active) | – |
| O=C(COC(=O)c1cccnc1Cl)c1ccccc1 | – | -13.3% (inactive) |
| Cn1c(-c2ccc3c(c2)OCO3)cnc1NCc1ccccc1 | 7.94 µM (active) | – |
| Oc1ccc(OCc2ccccc2)cc1 | – | -12.5% [at 25.6 µM] (inactive) |
| Cc1cc(Nc2ccccc2)nc(N)n1 | – | 7.63% (inactive) |
| CC(C)(C)N1C(=O)[C@H]2[C@@H]3[C@H](O)[C@H](O)CC(=O)[C@H]3CC[C@H]2C1=O | – | -16.1% [at 11.4 µM] (inactive) and -10.3% [at 11.4 µM] (inactive) |
| c1ccc2c(CC3NCCN3)cccc2c1 | – | -5.75% [at 11.4 µM] (inactive) |
| COc1ccc(-c2cc(C(F)(F)F)nc(N3CCOCC3)n2)cc1OC | 15.8 µM (active) | – |
| FC(F)(F)c1cc(CN2CCCC3(CCNCC3)C2)cc(C(F)(F)F)c1 | 7.94 µM (active) | – |
| CNC(=O)[C@@H]1O[C@@H](n2cnc3c(N)ncnc32)[C@@H](O)[C@H]1O | – | 1.94% (inactive) |
| NCCn1c(=O)c(CCc2ccccc2)nc2cncnc21 | 15.8 µM (active) | – |
| Cc1cc(C)c(NC(=O)C(C)Sc2nnc(-c3ccco3)n2-c2ccccc2)c(C)c1 (stereo not drawn) | 3.55 µM (active) | – |
| COc1ccc(Cl)cc1N=Nc1ncc[nH]1 | 10 µM (active) | – |
| Oc1c(CN2CCCCC2)cc(Br)c2cccnc12 | – | -21.6% (inactive) |
| Cc1ccc(-n2ccnc2SCC(=O)N(CC(C)C)C2CCS(=O)(=O)C2)c(C)c1 (stereo not drawn) | – | -16.9% [at 2.29 µM] (inactive) |
| COCCN(C(=O)Nc1ccc(OC)cc1OC)C1CCN(C(C)=O)CC1 | – | -11.9% (inactive) |
| CN1CCN(c2ncc3nc(-c4cccs4)c(=O)n(-c4ccccc4)c3n2)CC1 | 31.6 µM (active) | – |
| COc1cccc(-c2cncnc2NCc2ccccc2OC)c1 | 0.501 µM (active) | – |
| Cn1c(N)nc2c(nc(OCc3ccccc3)n2[C@@H]2O[C@H](CO)[C@@H](O)[C@@H]2O)c1=O | – | -4.84% [at 11.4 µM] (inactive) |
